Several values for one entry are separate records, joined by “and”; a condition that tells them apart may be missing. Equal values may be shown once. About 2,000 (36%) of roughly 5,500 compounds were called active. Inconclusive results (about 18%) are left out. Rule as the data show it: active = normalized growth mostly below about 0.91 (no sharp cut-off); inconclusive = no clear call, values can overlap the other calls; inactive = mostly above about 0.92. Some of the results follow.
Assay: chemical genetic growth profiling, strain panel (AID 1159580);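 also: tested at 20 µM; growth read once vehicle control cultures reached saturation at 30 °C; 1 = growth at the plate median or of vehicle wells; lower values mean less growth of the strain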
Settings: S. cerevisiae deletion strains, growth OD

Measured: normalized growth

CCN(CCCc1ccccc1)CCCc1ccccc1
active: locus YAL026C, strain drs2, hits give low values 0.862 | locus YDR137W, strain rgp1, hits give low values 0.735
inactive: locus YAL021C, strain ccr4, hits give low values 0.915 | locus YAL030W, strain snc1, hits give low values 0.991 | locus YBL061C, strain skt5, hits give low values 0.981 | locus YBR009C, strain hhf1, hits give low values 1.01 | locus YBR021W, strain FUR4, hits give low values 0.977 | locus YBR023C, strain chs3, hits give low values 0.96 | locus YBR171W, strain sec66, hits give low values 0.97 | locus YBR229C, strain ROT2, hits give low values 1 | locus YBR231C, strain swc5, hits give low values 0.987 | locus YBR279W, strain paf1, hits give low values 0.983 | locus YCL011C, strain gbp2, hits give low values 0.966 | locus YCL016C, strain dcc1, hits give low values 0.939 | locus YCL029C, strain bik1, hits give low values 1.02 | locus YCL061C, strain MRC1, hits give low values 0.965 | locus YCL069W, strain vba3, hits give low values 0.985 | locus YCR088W, strain abp1, hits give low values 0.99 | locus YDL005C, strain med2, hits give low values 0.99 | locus YDL035C, strain GPR1, hits give low values 0.976 | locus YDL040C, strain nat1, hits give low values 0.984 | locus YDL074C, strain BRE1, hits give low values 1.01 | locus YDL101C, strain DUN1, hits give low values 1.02 | locus YDL134C, strain PPH21, hits give low values 0.976 | locus YDL185W, strain tfp1, hits give low values 1.03 | locus YDL192W, strain arf1, hits give low values 1.02 | locus YDR001C, strain nth1, hits give low values 0.985 | locus YDR069C, strain doa4, hits give low values 0.974 | locus YDR101C, strain arx1, hits give low values 1.03 | locus YDR150W, strain NUM1, hits give low values 1 | locus YDR159W, strain sac3, hits give low values 1.01 | locus YDR162C, strain NBP2, hits give low values 1.01 | locus YDR195W, strain ref2 1.02 | locus YDR297W, strain sur2, hits give low values 0.99 | locus YDR318W, strain mcm21, hits give low values 1.01 | locus YDR334W, strain swr1, hits give low values 0.983 | locus YDR335W, strain msn5, hits give low values 0.983 | locus YDR388W, hits give low values 1.02 | locus YDR392W, strain spt3, hits give low values 0.951 | locus YDR502C, strain sam2, hits give low values 1.02 | locus YEL003W, strain gim4, hits give low values 0.99 | locus YEL037C, strain rad23, hits give low values 0.984 | locus YEL061C, strain CIN8 (second series), hits give low values 0.988 | locus YEL061C, strain CIN8, hits give low values 1 | locus YER015W, strain faa2, hits give low values 0.977 | locus YER016W, strain bim1, hits give low values 1 | locus YER110C, hits give low values 1.04 | locus YER111C, strain swi4, hits give low values 0.962 | locus YER155C, strain BEM2 (second series), hits give low values 0.99 | locus YER155C, strain BEM2, hits give low values 0.999 | locus YER167W, strain BCK2, hits give low values 0.975 | locus YFR010W, strain ubp6, hits give low values 0.98 | locus YGL078C, strain dbp3, hits give low values 1.02 | locus YGL086W, strain mad1, hits give low values 1.01 | locus YGL167C, strain pmr1, hits give low values 0.983 | locus YGL173C, strain kem1, hits give low values 0.979 | locus YGL227W, strain vid30, hits give low values 0.994 | locus YGL240W, strain doc1, hits give low values 0.971 | locus YGL248W, strain PDE1, hits give low values 0.997 | locus YGL253W, strain hxk2, hits give low values 0.978 | locus YGR078C, strain PAC10, hits give low values 1 | locus YGR135W, strain pre9, hits give low values 1.01 | locus YGR252W, strain gcn5, hits give low values 0.945 | locus YHR013C, strain ard1, hits give low values 0.927 | locus YHR027C, strain rpn1, hits give low values 0.978 | locus YHR030C, strain SLT2, hits give low values 1 and 1.01 | locus YHR079C, strain IRE1 (second series), hits give low values 1.03 | locus YHR079C, strain IRE1, hits give low values 1.03 | locus YHR094C, strain hxt1, hits give low values 1.03 | locus YHR129C, strain ARP1, hits give low values 1 | locus YHR142W, strain chs7, hits give low values 0.93 | locus YHR200W, strain rpn10, hits give low values 1.02 | locus YIL066C, strain RNR3, hits give low values 0.965 | locus YIL073C, strain SPO22, hits give low values 0.999 | locus YIL125W, strain kgd1, hits give low values 1.03 | locus YIR030C, strain dcg1, hits give low values 1.03 | locus YJL092W, strain hpr5, hits give low values 0.976 | locus YJL095W, strain BCK1 (second series), hits give low values 0.981 | locus YJL095W, strain BCK1, hits give low values 1.02 | locus YJL115W, strain asf1, hits give low values 0.98 | locus YJL129C, strain trk1, hits give low values 0.956 | locus YJL134W, strain LCB3, hits give low values 1 | locus YJL154C, strain vps35, hits give low values 0.977 | locus YJL164C, strain tpk1, hits give low values 0.97 | locus YJL166W, strain qcr8, hits give low values 0.93 | locus YJL168C, strain set2, hits give low values 1.02 | locus YJL187C, strain SWE1 (second series), hits give low values 1.02

Source: PubChem BioAssay AID1159580 (chemical genetic matrix, 2015)
